ALOX12 inh: blocks human arachidonate 12S-lipoxygenase; P18054; purified 12hLO, xylenol orange hydroperoxide absorbance; Potency, µM (highest dose often 108 µM), for the others: top-dose activity change, negative = inhibition, usual class: inhibitors; 580,000 compounds, 1.1% hits
Target sequence (P18054 whole entry, looked up): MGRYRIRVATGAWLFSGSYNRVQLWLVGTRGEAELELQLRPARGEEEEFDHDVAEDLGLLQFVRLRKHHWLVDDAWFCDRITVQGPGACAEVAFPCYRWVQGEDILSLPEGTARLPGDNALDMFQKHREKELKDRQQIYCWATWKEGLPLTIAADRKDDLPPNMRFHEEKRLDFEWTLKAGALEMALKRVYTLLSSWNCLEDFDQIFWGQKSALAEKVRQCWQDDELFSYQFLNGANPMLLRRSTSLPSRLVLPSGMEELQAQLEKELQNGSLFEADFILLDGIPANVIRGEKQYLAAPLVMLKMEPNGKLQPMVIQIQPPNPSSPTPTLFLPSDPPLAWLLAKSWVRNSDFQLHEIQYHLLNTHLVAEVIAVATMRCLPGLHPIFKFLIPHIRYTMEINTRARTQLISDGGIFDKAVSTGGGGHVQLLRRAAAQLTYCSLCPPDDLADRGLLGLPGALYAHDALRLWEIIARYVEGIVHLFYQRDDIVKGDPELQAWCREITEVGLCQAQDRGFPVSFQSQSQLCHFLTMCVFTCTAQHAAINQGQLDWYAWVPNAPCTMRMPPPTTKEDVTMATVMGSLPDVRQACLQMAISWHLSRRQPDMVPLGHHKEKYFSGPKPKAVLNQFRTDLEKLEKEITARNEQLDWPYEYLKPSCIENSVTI
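Purified human 12hLO at 150 nM in 25 mM Hepes, 0.01% Triton X-100, pH 7.0, preincubated 15 min at room temperature with compound. Reaction started with 40 uM arachidonic acid, 30 min at room temperature. Hydroperoxide measured by Fe-xylenol orange, 573/405 nm absorbance ratio.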
ELG1 DNA repair: ELG1-dependent DNA repair inhibition; AID 504467; HEK293T ELG1-luciferase reporter, luminescence, 16 h; DNA damage induced by 5-fluorouridine; 330,000 compounds, 2.3% hits; Potency, µM (series often up to 46.1 µM), without a hit: at the top dose activity change, negative = inhibition, most hits filed as inhibitors; also: nearly all actives have a fitted effect of over 55% in size
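Quantitative HTS, concentration-response format. 2,000 cells/well co-treated with 5-fluorouridine and compound, 16 hr in 5% CO2 at 37 °C; ONE-Glo luminescence read after 30 min.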
RORg inh: inhibitors of mouse ROR gamma transcriptional activity; P51450; Drosophila S2 Gal4-RORgamma UAS-luciferase reporter, 20 h; AID 2551; 310,000 compounds, 5.4% hits; Potency, µM (top dose mostly 53.6 µM), for inactives: at the top dose activity change, negative = inhibition, hits mostly inhibitors; also: nearly all actives have a fitted effect of over 60% in size
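Read-out: Photinus luciferase luminescence; inhibitors lower reporter signal. Insect Schneider cells with Gal4-ROR gamma fusion under metallothionein promoter, UAS reporter; 700 uM final copper sulfate induction, 20 hr, ambient temperature.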
Gal4-VP16 FLuc: Gal4-VP16 reporter inhibition counter-screen. 310,000 compounds, 3.5% hits. Potency, µM (series often up to 53.6 µM), inactives show at the top dose activity, negative = inhibition, hits mostly inhibitors. AID 2546. Drosophila S2 Gal4-VP16 UAS-luciferase, luminescence, 20 h;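 also: Gal4-VP16 expression switched on by copper sulfate through the metallothionein promoter; nearly all actives have a fitted effect of over 50% in size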
DT40 TDP1 no CPT: qHTS for Inhibitors of human tyrosyl-DNA phosphodiesterase 1 (TDP1): qHTS in cells in absence of CPT | DT40 Tdp1-/- hTDP1 cells, no CPT, ATP luminescence, 48 h | Potency, µM (series often up to 46.2 µM), for inactives: at the top dose activity change, negative = growth inhibition, most hits filed as inhibitors | 420,000 compounds, 15% hits | AID 686978, 2013; also: nearly all actives have a fitted effect of over 55% in size
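A cellular qHTS used chicken DT40 cells lacking endogenous Tdp1 but carrying stably transfected human TDP1. Compounds were applied without camptothecin, and cell growth kinetics were judged by ATP-dependent luminescence after ≥48 hr.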
DT40 TDP1 CPT: DT40-hTDP1 cell growth loss with CPT. chicken DT40 Tdp1-/-;hTDP1 cells + 20 nM CPT, ATP luminescence, 48 h. Potency, µM (highest dose often 46.2 µM), for the others: top-dose activity change, negative = growth inhibition, most hits filed as inhibitors. 420,000 compounds, 12% hits; also: nearly all actives have a fitted effect of over 55% in size
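Cell growth measured by CellTiter-Glo luminescence after a minimum 48 h, 37 C compound exposure with 20 nM CPT in Tdp1-knockout DT40 cells stably expressing hTDP1, seeded 400/well; qHTS titration format.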
* = called active by the depositor; [ ] = remark or other dose. The list is not random: actives were taken first. Their share in the collection is about 15%. Calls follow the shape of the dose curve; as a rule, active = well fitted curve in the direction sought with a large enough effect; inconclusive = small, poorly fitted or top-dose-only effect, or another doubt; inactive = no such curve, though single readings can be large; an effect the other way counts as inactive or inconclusive. % is scaled to controls: 0 for no effect and ±100 for the full control effect; potency is read from the fitted curve at half-maximal effect.

Results for O=C(NCc1ccccc1)C(c1c(F)cccc1Cl)N(C(=O)c1csnn1)C1CC1 (centres undefined) ?
ALOX12 inh: 11.5%; ELG1 DNA repair: -1.7%; RORg inh: 0.9%; Gal4-VP16 FLuc: 6.4%; DT40 TDP1 no CPT: inconclusive; DT40 TDP1 CPT: inconclusive

What do the screens show for `COc1cc2nc(/C=C/c3cc(OC)c(OC)c(OC)c3)sc2cc1SC`?
ALOX12 inh: -29.9%; ELG1 DNA repair: 11.6µM*; RORg inh: 0.5%; Gal4-VP16 FLuc: -8.0%; DT40 TDP1 no CPT: 5.8µM*; DT40 TDP1 CPT: 5.8µM*

How did CCN(C(=O)Cc1nc(-c2ccc(OC)cc2)no1)c1cccc(Cl)c1 do in these assays?
ALOX12 inh: -6.8%; DT40 TDP1 no CPT: 16.4µM*; DT40 TDP1 CPT: inconclusive

What do the screens show for `O=C(Nc1ccc(S(=O)(=O)N2CCCCC2)cc1)c1ccc(CN2CCc3ccccc3C2)cc1`?
ALOX12 inh: 18.8%; ELG1 DNA repair: 12.1%; RORg inh: inconclusive; Gal4-VP16 FLuc: 4.47µM*; DT40 TDP1 no CPT: 4.61µM*; DT40 TDP1 CPT: 10.3µM*

What do the screens show for `CC(=O)Nc1ccc(Nc2nnc(-c3ccc(C)c(S(=O)(=O)NCC4CCCO4)c3)c3ccccc23)cc1` (centres undefined)?
ALOX12 inh: 17.6%; ELG1 DNA repair: 20.6µM*; RORg inh: 32.6%; Gal4-VP16 FLuc: 3.6%; DT40 TDP1 no CPT: 3.2%; DT40 TDP1 CPT: -2.6%

Results for Cc1cccc(NC(=O)CCNS(=O)(=O)c2ccc3c(c2)CCN3C(=O)C2CC2)c1 ?
ALOX12 inh: -7.1%; DT40 TDP1 no CPT: 20.6µM*; DT40 TDP1 CPT: 18.4µM*

Results for Cc1ccc(N2CCN(c3c(CN4CCCC4)c(=O)oc4ccccc34)CC2)c(C)c1 ?
ALOX12 inh: 0.9%; DT40 TDP1 no CPT: inconclusive; DT40 TDP1 CPT: 16.4µM*

How did C=CCN(C)Cc1cccc(OC)c1OC do in these assays?
ALOX12 inh: 7.1%

What do the screens show for `CN(c1ccccc1)S(=O)(=O)c1cccc(C(=O)Nc2ccc(N3CCOCC3)cc2)c1`?
ALOX12 inh: inconclusive; ELG1 DNA repair: 18.3µM*; DT40 TDP1 no CPT: 18.4µM*; DT40 TDP1 CPT: inconclusive

What do the screens show for `CC(C)CCNC(=O)CCC(=O)NNc1nc2ccccc2c2nc(-c3ccccc3)nn12`?
ALOX12 inh: 0.0%; ELG1 DNA repair: 1.7%; RORg inh: -3.7%; Gal4-VP16 FLuc: -6.5%; DT40 TDP1 no CPT: 20.6µM*; DT40 TDP1 CPT: 20.6µM*

What do the screens show for `COc1ccc(-c2cccc(CCC(=O)N3CCN(c4cc(C)ccc4C)CC3)c2)cc1`?
ALOX12 inh: -4.7%; ELG1 DNA repair: -27.0%; DT40 TDP1 no CPT: inconclusive; DT40 TDP1 CPT: inconclusive

What do the screens show for `COc1ccc(N(C)S(=O)(=O)c2cccc(C(=O)OCC(=O)N(C)c3ccccc3)c2)cc1`?
ALOX12 inh: 3.5%; ELG1 DNA repair: 16.4µM*; DT40 TDP1 no CPT: 20.6µM*; DT40 TDP1 CPT: inconclusive

What do the screens show for `COc1cc(Cl)ccc1OCc1cc(C(=O)N2C[C@]3(C)C[C@H]2CC(C)(C)C3)no1`?
ALOX12 inh: -26.4%; ELG1 DNA repair: inconclusive; RORg inh: 30.3%; Gal4-VP16 FLuc: inconclusive; DT40 TDP1 no CPT: 16.4µM*; DT40 TDP1 CPT: inconclusive

What do the screens show for `Cc1ccc2c(C)c(CCC(=O)N3CCCCCC3)c(=O)oc2c1`?
ALOX12 inh: 41.1%

How did CC(C)c1ccccc1NC(=O)Cn1c(/C=C/c2ccccc2)nc2ccccc21 do in these assays?
ELG1 DNA repair: inconclusive; RORg inh: -12.9%; Gal4-VP16 FLuc: -27.8%; DT40 TDP1 no CPT: inconclusive; DT40 TDP1 CPT: 18.4µM*

What do the screens show for `COc1cccc(NC(=O)CCC2CCN(C(=O)c3sccc3C)CC2)c1`?
ALOX12 inh: -38.6%; ELG1 DNA repair: inconclusive; RORg inh: 33.7%; Gal4-VP16 FLuc: 1.8%; DT40 TDP1 no CPT: 20.6µM*; DT40 TDP1 CPT: 20.6µM*

Results for CCOC(=O)C1=C(C)N(CC(C)C)C(=O)NC1c1ccccc1OC(F)F (centres undefined) ?
ALOX12 inh: -8.6%

Results for Cc1ccccc1N1CCN(Cc2cccc(C(=O)O)c2)CC1 ?
ALOX12 inh: -14.6%; ELG1 DNA repair: -7.4%; RORg inh: -2.3%; Gal4-VP16 FLuc: 1.7%; DT40 TDP1 no CPT: -3.1%; DT40 TDP1 CPT: -19.4%

What do the screens show for `Nc1nonc1OCCN1CCN(c2ccc([N+](=O)[O-])c3cccnc23)CC1`?
ALOX12 inh: 162.1%; ELG1 DNA repair: inconclusive; RORg inh: 14.3%; Gal4-VP16 FLuc: -8.4%; DT40 TDP1 no CPT: inconclusive; DT40 TDP1 CPT: 23.1µM*

What do the screens show for `Cn1c(SCC(=O)Nc2ccc(Br)cc2F)nc2c(=O)[nH]cnc21`?
ALOX12 inh: 39.0%

Results for COCCCNC(=O)CSCc1nc(-c2ccccc2C)oc1C ?
ALOX12 inh: 9.1%

How did O=C(CCCCn1c(=O)c2ccccc2n(CC(=O)Nc2ccc(F)cc2)c1=O)NCc1ccco1 do in these assays?
ALOX12 inh: 1.0%; ELG1 DNA repair: 20.6µM*; RORg inh: 7.9%; Gal4-VP16 FLuc: 5.2%; DT40 TDP1 no CPT: inconclusive; DT40 TDP1 CPT: 9.2µM*

What do the screens show for `Cc1cc(C)cc(Nc2cc(C(=O)NCc3ccccc3)c3ccccc3n2)c1`?
ALOX12 inh: -26.3%; DT40 TDP1 no CPT: 20.6µM*; DT40 TDP1 CPT: 23.1µM*

How did CC(c1nc2ccccc2c(=O)[nH]1)N1CCN(S(=O)(=O)c2ccc(F)c(Cl)c2)CC1 (centres undefined) do in these assays?
ALOX12 inh: -1.0%; DT40 TDP1 no CPT: inconclusive; DT40 TDP1 CPT: 18.4µM*

What do the screens show for `CCc1ccc(OC(=O)c2ccc(C)cc2)cc1`?
ALOX12 inh: -19.7%

What do the screens show for `CC(CN1CCOCC1)OC(=O)C(C)(c1ccccc1)c1ccccc1` (centres undefined)?
ALOX12 inh: 0.0%[57.4 µM]; ELG1 DNA repair: -26.2%; RORg inh: 40.1%; Gal4-VP16 FLuc: 1.9%; DT40 TDP1 no CPT: inconclusive; DT40 TDP1 CPT: inconclusive

What do the screens show for `CNc1ccc(Br)cc(C(=O)/C=C/c2cc(OC)ccc2OC)c1=O`?
ALOX12 inh: inconclusive; ELG1 DNA repair: inconclusive; RORg inh: 2.7%; Gal4-VP16 FLuc: -19.2%; DT40 TDP1 no CPT: 10.3µM*; DT40 TDP1 CPT: 20.6µM*

Source: PubChem BioAssay
